Source: PubChem BioAssay (National Center for Advancing Translational Sciences (NCATS))
Shown are actives, neighbours in structure and some others; about 12% of the full set was active somewhere.
G9a inh = inhibitors of human histone lysine methyltransferase G9a | AID 504332 | Q96KQ7 | G9a H3K9 monomethylation, AlphaScreen, 2 h | actives 8.8% (n = 350,000) | Potency, µM (titrated, usually from 102 µM), inactives show at the highest dose activity, negative = inhibition, usual class: inhibitors; also: % is scaled to controls: 0 for no effect and ±100 for the full control effect; nearly all actives have a fitted effect of over 75% in size
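Using a bead-based AlphaScreen, monomethylated H3K9 product from 2 h room-temperature reactions (G9a 20 nM, peptide 500 nM, SAM 20 uM) was detected with 0.5 ug/mL rabbit anti-H3K9me1 antibody.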
HP1b binding inh = HP1-beta chromodomain-methylated histone interaction inhibition. AlphaScreen HP1-beta / biotin-H3K9me3 peptide binding. actives 0.56% (n = 390,000). Potency, µM (titrated, usually from 114 µM), without a hit: at the highest dose activity change, negative = inhibition, hits mostly inhibitors; also: nearly all actives have a fitted effect of over 70% in size
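Compound inhibition of the preformed complex between 50 nM HP1-beta and 50 nM biotinylated H3K9me3 peptide was read by AlphaScreen. Buffer was PBS pH 7.4 with 0.01% Tween-20. Incubations ran 30 min at room temperature, with 10 ug/mL donor/acceptor beads.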
Sfp inh = inhibitors of Bacillus subtilis Sfp phosphopantetheinyl transferase; Biochemical Sfp PPTase activity, qHTS; Q9F4F7; actives 3.5% (n = 310,000); Potency, µM, for inactives: largest response in the series, negative = inhibition, most hits filed as inhibitors;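 also: the enzyme is Sfp with the accession as filed and its product quenches rhodamine fluorescence; 0% = enzyme reaction without inhibitor and -100% = no enzyme wells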
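Buffer: 50 mM Hepes-Na pH 7.6, 10 mM MgCl2, 0.01% Nonidet P-40, 0.01% BSA. Enzyme 15 nM, pre-exposed to compound 15 min; substrates then added and fluorescence change tracked over 30 min.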
BAZ2B inh = blocks human BAZ2B; Q9UIF8; AlphaScreen BAZ2B-H3K14Ac peptide displacement; Potency, µM (top dose mostly 114 µM), for inactives: at the highest dose activity change, negative = inhibition, hits mostly inhibitors; actives 4.4% (n = 360,000); AID 504333; also: % is scaled to controls: 0 for no effect and ±100 for the full control effect; nearly all actives have a fitted effect of over 60% in size
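Complex of BAZ2B and biotin-H3K14Ac (50 nM apiece) forms over 30 min at RT, then faces library compounds up to 110 uM for another 30 min; AlphaScreen beads added, 20 min dark incubation, luminescence read.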
JMJD2A Tudor inh = JMJD2A Tudor domain (human) inhibition; O75164; AlphaScreen JMJD2A-Tudor / H3K4me3 peptide binding; Potency, µM (titrated, usually from 114 µM), inactives show at the highest dose activity change, negative = inhibition, hits mostly inhibitors; actives 4.4% (n = 390,000); AID 504339; also: % is scaled to controls: 0 for no effect and ±100 for the full control effect; nearly all actives have a fitted effect of over 50% in size
Target sequence (O75164 whole entry, looked up, the tested form may be a part): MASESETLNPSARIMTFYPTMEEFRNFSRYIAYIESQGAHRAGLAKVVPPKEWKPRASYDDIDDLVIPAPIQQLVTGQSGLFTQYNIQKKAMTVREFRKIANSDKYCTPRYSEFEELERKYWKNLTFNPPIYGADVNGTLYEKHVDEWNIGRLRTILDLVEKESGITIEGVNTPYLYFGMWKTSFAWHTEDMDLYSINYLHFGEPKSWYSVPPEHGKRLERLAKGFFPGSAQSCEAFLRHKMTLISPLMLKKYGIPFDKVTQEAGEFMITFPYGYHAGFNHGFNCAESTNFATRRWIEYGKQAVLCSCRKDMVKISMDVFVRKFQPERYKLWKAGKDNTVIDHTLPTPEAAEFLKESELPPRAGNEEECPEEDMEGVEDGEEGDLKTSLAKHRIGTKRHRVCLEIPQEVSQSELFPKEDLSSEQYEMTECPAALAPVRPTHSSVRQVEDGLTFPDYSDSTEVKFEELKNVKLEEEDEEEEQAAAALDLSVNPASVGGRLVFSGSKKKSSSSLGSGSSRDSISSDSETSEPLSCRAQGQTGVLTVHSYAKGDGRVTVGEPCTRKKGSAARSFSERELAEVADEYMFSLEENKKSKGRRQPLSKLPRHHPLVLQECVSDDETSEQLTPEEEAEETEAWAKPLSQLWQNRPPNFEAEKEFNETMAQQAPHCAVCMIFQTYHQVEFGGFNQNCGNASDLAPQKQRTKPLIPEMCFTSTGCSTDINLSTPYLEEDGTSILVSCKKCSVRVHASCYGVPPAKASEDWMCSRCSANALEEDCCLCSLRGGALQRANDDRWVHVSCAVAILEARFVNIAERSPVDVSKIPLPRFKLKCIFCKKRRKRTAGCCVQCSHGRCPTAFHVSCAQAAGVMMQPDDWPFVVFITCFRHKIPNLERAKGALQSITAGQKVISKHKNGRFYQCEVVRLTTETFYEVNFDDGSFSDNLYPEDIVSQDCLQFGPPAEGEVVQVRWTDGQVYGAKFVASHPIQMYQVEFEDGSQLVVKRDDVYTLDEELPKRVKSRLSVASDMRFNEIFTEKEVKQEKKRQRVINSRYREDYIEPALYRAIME
TDP1 inh = blocks human tyrosyl-DNA phosphodiesterase 1 | actives 0.28% (n = 350,000) | AID 485290 | Potency, µM (titrated, usually from 130 µM), for inactives: top-dose activity change, negative = inhibition, hits mostly inhibitors | recombinant TDP1, AlphaScreen DNA substrate cleavage; also: % is scaled to controls: 0 for no effect and ±100 for the full control effect; nearly all actives have a fitted effect of over 40% in size
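Recombinant E. coli-expressed Tdp1 (1 nM) preincubated with compound 15 min at RT, then 5'-biotin/3'-phosphotyrosine-FITC DNA substrate (15 nM) added for 5 min. AlphaScreen beads (10 ug/ml) added, 10 min RT; tyrosine-FITC cleavage read as signal loss.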
* hit, by the source's call; ? = inconclusive; nt = no result shown; ! = a repeat was not active; [ ] = dose if it differs, or a comment. Calls follow the shape of the dose curve; as a rule, active = well fitted curve in the direction sought with a large enough effect; inconclusive = small, poorly fitted or top-dose-only effect, or another doubt; inactive = no such curve, though single readings can be large; an effect the other way counts as inactive or inconclusive. Potency is read from the fitted curve at half-maximal effect.

SMILES	G9a inh	HP1b binding inh	Sfp inh	BAZ2B inh	JMJD2A Tudor inh	TDP1 inh
CC(C)COP(=O)(c1ccc(N(C)C)cc1)C(O)c1ccccc1 (stereo not given)	-2%	9%[57 µM]	12%	-14%	-12%	nt
O=S(=O)(NCCc1ccccc1)c1cccc2cccnc12	50µM*	3%	9%	14%	1%	2%
CCCN1C/C(=C/c2ccc3c(c2)OCO3)C(=O)/C(=C/c2ccc3c(c2)OCO3)C1	?	?	40µM*	50µM*	22µM*	3%
NN/C(=C\[N+](=O)[O-])Nc1ccccc1	20µM*	14%	-14%	56µM*	-31%	4%
O=C(Nc1ccc(Nc2ccccc2)cc1)C(Cl)Cl	?	5%[57 µM]	-10%	?	?	8%
COc1ccc(NC2=C3CCCC=C3N(c3ccc(OC)cc3)C2=O)cc1	40µM*	6%	-5%	-32%	?	1%
CCCN1CCC(=O)N(C(CSc2ccc(C)cc2)CC(C)C)CC1 (stereo not given)	nt	20%	1%	nt	-17%	10%
CC(=O)C1=C(C)Nc2cc(C(F)(F)F)ccc2S1	22µM*	-4%	56µM*	11%	-22%	7%
N#Cc1ccc(NC(=O)CN2C(=O)NC3(CCCC3)C2=O)cc1	20%	4%	13%	1%	-9%	10%
Oc1ccc(-c2cn3ccccc3n2)cc1O	2µM*	?	?	79µM*	25µM*	nt
CC1(C)CC(c2nc(-c3ccc([N+](=O)[O-])cc3)cs2)CCO1 (stereo not given)	50µM*	7%	?	?	-14%[57.1 µM]	2%
CCn1c(C)c(C)c2cc(C(=O)N3CCc4ccccc4C3)ccc21	45µM*	?	-18%	22µM*	40µM*	18%
CC1CCC(NCCNC(=O)c2ccco2)CC1 (stereo not given)	35µM*	-9%	-1%	-36%	20µM*	-8%
Cc1ccc2sc(N(CCCN(C)C)C(=O)CN3C(=O)c4ccccc4C3=O)nc2c1C	50µM*	-13%	-8%	nt	-36%	1%
COc1ccc(OC)c(-n2nnnc2SCC(=O)N2CCN(C(=O)c3ccco3)CC2)c1	?	-22%	14%	-19%	20µM*	-1%
COc1ccccc1C1C2=C(N=c3s/c(=C/c4cccc(OCC(=O)O)c4)c(=O)n31)c1ccccc1CC2 (stereo not given)	14µM*	?	79µM*	50µM*	35µM*	3%
CC1(C)CC(=O)C(CC2=C(O)CC(C)(C)CC2=O)=C(O)C1	4.5µM*	40%	?	7%	-16%	6%
COc1ccc(C)cc1NC(=O)Nc1ccccc1	?	7%	-12%	-1%	-24%	4%
CC1CC(C)(C)NC(=S)N1CC(=O)NCc1ccc(F)cc1 (stereo not given)	?	41%	4%	-15%	4%	5%
COc1ccc(NC(=O)CSc2nnc(Cc3ccc(C)cc3)c(=O)n2N)cc1	17%	27%	nt	8%	-6%	4%[0.505 µM]
COc1ccc(C2(C)NC(=O)N(CC(=O)Nc3ccc4[nH]c(=O)[nH]c4c3)C2=O)cc1 (stereo not given)	-47%	24%	nt	-1%	-10%	-5%
CCCCn1c(N)c(N(CC(C)C)C(=O)C2CC(=O)N(c3ccccc3C(C)CC)C2)c(=O)[nH]c1=O (stereo not given)	79µM*	43%	nt	9%	4%	0%
Cc1ccc2c(CC(=O)OCc3csc(C)n3)coc2c1	1%[59 µM]	28%	12%	41%	18%	-2%
Cc1noc(C)c1C(=O)N1CCCC(C(=O)c2cccc(OC(C)C)c2)C1 (stereo not given)	9%	56%	22%	-1%	-4%	-3%
CCCCC1CCC(C(=O)N2CC(=O)Nc3ccc(F)cc3C2c2ccc(F)cc2)CC1 (stereo not given)	-2%[59 µM]	18%	nt	1%	-12%	3%
SMILES	G9a inh	HP1b binding inh	Sfp inh	BAZ2B inh	JMJD2A Tudor inh	TDP1 inh
CN(C)S(=O)(=O)c1cccc(NC(=S)Nc2ccc(Cl)cc2Cl)c1	-51%[59 µM]	10%	?	-25%	-12%	-1%
CC(=O)C1=C(O)C(=O)N(Cc2ccccc2)C1c1ccco1 (stereo not given)	50µM*	15%	-5%	?	?	0.79µM*
COc1ccc(-c2noc(N3CCN(c4cccc(C)c4C)CC3)n2)cc1OC	-1%[59 µM]	6%	nt	-1%	-18%	5%
O=C(Nc1ccc(N2CCCCCC2)cc1)c1ccc[nH]1	-26%[2.33 µM]	?	nt	45µM*	50µM*	11%[56.1 µM]
Cc1ccc(CCC(=O)Nc2nccs2)o1	-38%[59 µM]	-6%	79µM*	?	-31%	8%
CC#C[C@]1(O)CC[C@H]2[C@@H]3CCC4=CC(=O)CCC4=C3[C@@H](c3ccc(N(C)C)cc3)C[C@@]21C	9.5µM*!	?	-5%	13µM*	16µM*	17%
Cc1ccc(Sc2c(C(=O)NCc3ccccc3C)[nH]c3ccccc23)cc1	-45%[59 µM]	40%	nt	-1%	0%	-6%
COc1ccc(-c2sc3ccc(OC)cc3c2C#CCCO)cc1	35µM*	46%	-23%	0%	-7%	nt
Cc1c(Cl)cccc1NC(=O)c1ccc2c(c1)CCCN2S(C)(=O)=O	-2%[59 µM]	5%	nt	4%	-19%	9%
COc1ccccc1CNC(=O)C(C)n1c(=O)cc(-c2ccccc2)c2c(C)nn(C)c21 (stereo not given)	3%[59 µM]	1%	nt	?	-25%	3%
CCCCC(=O)Nc1ccc2c(c1)nc1n2CCSC1	?	20%	-4%	-2%	-15%	1%
COc1ccc(NC(=O)CSc2nnc(-c3ccccc3C)n2N)cc1	50µM*	49%	-14%	-2%	1%	4%
CC(=O)/C=C(\C)Nc1c(C)n(C)n(-c2ccccc2)c1=O	3%	4%	18%	3%	-9%	0%
Cc1ccc(-c2nc3ccccc3nc2-c2ccccc2)cc1	nt	114%	-19%	10%	82%	79µM*
O=C(c1ccc(Cl)cc1)c1c[nH]c(C(=O)NNc2ccccc2)c1	20µM*	34%	25%	-31%	-12%	7%
O=C(COc1ccccc1F)Nc1ccc(N2CCOCC2)cc1N1CCOCC1	?	28%	nt	-9%	-11%	0%
Cc1cc(C)c2cc(C(=O)Nc3ccc(C)c(F)c3)[nH]c2c1	45µM*	45%	-4%	-8%	-17%	nt
N#CC1=C(N)N(c2ccccc2)C(c2ccco2)C1(C#N)C#N (stereo not given)	16%[12.7 µM]	-23%	9%	?	?	9%
C=CCN1CCc2c(cc(O)c(O)c2Br)[C@@H](c2ccccc2)C1	8.9µM*	7%	-15%	nt	?	13%[56.1 µM]
